Assay results taken from PubChem BioAssay AID652197 (Broad Institute, 2013).
Where “and” joins values, the source holds several entries; their conditions need not be identical. Equal values may be shown once. About 500 (0.15%) of roughly 340,000 compounds were called active. The sample holds actives, similar compounds and a random draw of the others, so the mix is not that of the screen. Unmarked numbers belong to inactive results.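 Rule for the calls: active = mean replicate inhibition of at least 30%, or all replicates individually reaching that 30% level; inactive = mean below 30% and not every replicate reaching it.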

Biological target: Endoplasmic reticulum aminopeptidase 1 (Homo sapiens) (UniProt Q9NZ08)
Experiment: human ERAP1 aminopeptidase inhibitors, primary screen, biochemical, single point, plate reader (AID 652197);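 note: 0% = neutral control wells and 100% = L-leucinethiol positive control wells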
Settings: recombinant ERAP1, Leu-AMC fluorescence, 60 min; at 10.7 µM; hits give high values

Chain of Endoplasmic reticulum aminopeptidase 1 (Homo sapiens) (Q9NZ08 whole entry, looked up): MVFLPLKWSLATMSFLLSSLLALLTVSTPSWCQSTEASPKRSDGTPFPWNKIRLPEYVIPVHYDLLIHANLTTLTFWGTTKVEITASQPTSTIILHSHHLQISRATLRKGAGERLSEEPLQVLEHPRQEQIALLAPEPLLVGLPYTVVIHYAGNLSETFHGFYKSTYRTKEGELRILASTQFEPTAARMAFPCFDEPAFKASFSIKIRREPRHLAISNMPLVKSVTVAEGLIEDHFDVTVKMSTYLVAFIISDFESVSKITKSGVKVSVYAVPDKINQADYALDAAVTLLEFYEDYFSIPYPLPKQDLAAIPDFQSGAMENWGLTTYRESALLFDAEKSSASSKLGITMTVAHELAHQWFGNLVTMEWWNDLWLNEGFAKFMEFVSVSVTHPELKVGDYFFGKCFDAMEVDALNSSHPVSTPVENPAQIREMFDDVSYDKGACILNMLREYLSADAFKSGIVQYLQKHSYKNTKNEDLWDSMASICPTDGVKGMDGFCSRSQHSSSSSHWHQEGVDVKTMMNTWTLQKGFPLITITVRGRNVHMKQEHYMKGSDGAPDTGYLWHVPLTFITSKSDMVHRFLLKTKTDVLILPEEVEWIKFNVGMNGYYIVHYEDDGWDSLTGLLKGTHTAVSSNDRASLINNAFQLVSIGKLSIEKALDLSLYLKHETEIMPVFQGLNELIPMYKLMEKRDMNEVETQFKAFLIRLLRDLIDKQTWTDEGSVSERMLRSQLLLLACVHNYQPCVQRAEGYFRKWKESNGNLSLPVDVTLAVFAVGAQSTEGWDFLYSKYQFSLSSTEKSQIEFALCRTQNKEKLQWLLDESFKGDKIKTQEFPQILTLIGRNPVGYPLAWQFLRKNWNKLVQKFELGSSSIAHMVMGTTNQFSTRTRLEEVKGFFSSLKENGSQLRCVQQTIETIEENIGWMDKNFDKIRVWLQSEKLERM

Row | SMILES | inhibition
1 | Cc1ccc2[nH]c(=O)c(CN(C)S(=O)(=O)c3cccc4nonc34)cc2c1 | 0.344%
2 | C[C@H]1CN([C@@H](C)CO)C(=O)Cc2cc(NC(=O)Cn3cnnn3)ccc2O[C@H]1CN(C)CC1CC1 | 2.17%
3 | CN(C)C(=O)c1cccc(-c2ccc([C@H]3[C@H]4CN(C(=O)Cc5ccccc5)CC(=O)N4[C@H]3CO)cc2)c1 | 1.83%
4 | CCC(=O)N(CCc1ccccc1)Cc1cc2cc(C)ccc2[nH]c1=O | -2.61%
5 | Cc1ccc(CCCOC(=O)C[N+]2(C)CCCC2)cc1 | 106% (active)
6 | C[C@@H]1CN([C@H](C)CO)C(=O)c2cc(NC(=O)c3ccncc3)ccc2O[C@@H](C)CCCCO[C@@H]1CN(C)CC1CC1 | -0.674%
7 | COc1ccc(CCOC(=O)CNC(=O)c2ccc(Cl)cc2Cl)cc1 | 37.4% (active)
8 | C/C=C/c1ccc([C@H]2[C@H](CO)N(C(=O)CN(C)C)C23CN(C(=O)C2CC2)C3)cc1 | -1.65%
9 | C[C@@H]1CCCCO[C@H](CN(C)Cc2ccc(C(F)(F)F)cc2)[C@@H](C)CN([C@@H](C)CO)C(=O)c2cc(NC(=O)c3ccncc3)ccc2O1 | -3.82%
10 | Cc1cc2c(nc1C)CCCN2C | 56.4% (active)
11 | CCCC#Cc1ccc([C@H]2[C@H]3CN(C(=O)c4cccnc4)CC(=O)N3[C@H]2CO)cc1 | -1.39%
12 | COC(=O)C[C@H]1C[C@H]2c3cc(NC(=O)Nc4ccccc4F)ccc3O[C@H]2[C@H](CO)O1 | -1.68%
13 | COc1ccc(CC(=O)NCc2nnc(SCC(=O)Nc3nccs3)n2C)cc1 | 1.32%
14 | COc1ccc(CN(C)C[C@H]2OCCCC[C@H](C)Oc3ccc(NS(=O)(=O)c4ccc(C)cc4)cc3C(=O)N([C@@H](C)CO)C[C@H]2C)cc1 | 0.631%
15 | COc1ccccc1S(=O)(=O)N1C[C@@H]2N[C@H](C1)C2c1ccc(-c2cccc(C)c2)cc1 (some centres not stated) | 4.06% and 6.11%
16 | O=C(N[C@H]1CC[C@@H](CCNS(=O)(=O)c2ccccc2)O[C@H]1CO)c1cccnc1 | -2.04%
17 | CO[C@@H]1CC[C@@H]2CCOc3c(C#N)cccc3C(=O)N(C)C[C@@H](OC)[C@@H](C)C(=O)N(C)C[C@H]1O2 | -3.74%
18 | O=C(C[C@@H]1C=C[C@H](NC(=O)Nc2ccccc2F)[C@H](CO)O1)NCc1ccc(F)cc1 | -4.09%
19 | O=C(Cc1ccccn1)N[C@H]1CC[C@H](CCn2cc(-c3ccc(F)cc3)nn2)O[C@H]1CO | -3.36%
20 | Cc1nc2cccnc2nc1C | 1.29%
21 | Cc1ccc(S(=O)(=O)Nc2ccc3c(c2)C(=O)N([C@@H](C)CO)C[C@@H](C)[C@H](CN(C)C(=O)NC(C)C)OCCCC[C@H](C)O3)cc1 | -4.09%
22 | COc1cccc(S(=O)(=O)N2[C@@H]3CNC[C@H]2C3c2ccc(-c3ccccc3OC)cc2)c1 (some centres not stated) | -1.91% and -0.285%
23 | Cc1ccccc1NC(=O)Cc1nc(COC(=O)CNC(=O)c2ccc(Cl)cc2Cl)cs1 | -1.49%

Row | SMILES | inhibition
24 | CN1c2ccc(Br)cc2[C@@H]2[C@@H](CCN2S(=O)(=O)c2ccc(F)cc2)[C@@H]1CO | -0.368%
25 | C#Cc1ccc([C@H]2C=C(C(=O)O)O[C@@H](OCC)[C@@H]2CCCO)cc1 | -6.5%
26 | O=C(N[C@H]1C=C[C@@H](CC(=O)N2CCc3ccccc3C2)O[C@@H]1CO)C1CCOCC1 | -0.073%
27 | CC(C)NC(=O)N1[C@H](CO)[C@H](c2ccccc2)C12CN(C(=O)Cc1cccnc1)C2 | 0.883%
28 | Cc1ccc(COC(=O)CN2C(=O)NC3(CCCC3)C2=O)cc1 | -3.32%
29 | O=C(NC1Cc2ccccc2C1)[C@H]1[C@H](CO)[C@H]2Cn3c(ccc(C4=CCCCC4)c3=O)[C@H]2N1CC1CC1 | -5.27%
30 | O=C(C[C@H]1C[C@@H]2c3cc(NS(=O)(=O)c4ccc(F)cc4)ccc3O[C@@H]2[C@H](CO)O1)NCc1cccc(F)c1 | -2.83%
31 | Cc1c(C)c2c(OCC(=O)NCCCO)cc3c(c2oc1=O)CCC(C)(C)O3 | 1.62%
32 | CCCNC(=O)Nc1ccc2c(c1)OC[C@H](C)N(C(=O)C1CCC1)C[C@H](C)[C@@H](OC)CN(C)C2=O | 2.58%
33 | O=C(C[C@H]1CC[C@H]2[C@@H](COC[C@@H](O)CN2C(=O)Nc2ccc(C(F)(F)F)cc2)O1)NC1Cc2ccccc2C1 | 3.19%
34 | O=C(NCCCNCc1ccccc1)c1ccc(/C=N/O)nc1 | 4.32%
35 | COc1ccc2c3c([nH]c2c1)[C@H](CO)N(C(=O)C1CCC1)CC31CCN(Cc2cccc(F)c2)CC1 | 0.436%
36 | O=C(Nc1cc(F)ccc1F)N[C@H]1CC[C@@H](CCn2cc(C3CCCC3)nn2)O[C@@H]1CO | 0.545%
37 | COc1ccc(S(=O)(=O)N(C)C[C@@H]2Oc3ccc(NC(=O)C4CC4)cc3CC(=O)N([C@@H](C)CO)C[C@H]2C)cc1 | -1.45%
38 | C[C@@H]1CCCCO[C@H](CN(C)C(=O)c2ccccc2)[C@H](C)CN([C@@H](C)CO)C(=O)c2cc(NC(=O)Nc3ccc4c(c3)OCO4)ccc2O1 | -5.55%
39 | COc1ccccc1CN1[C@H](CO)[C@@H](c2ccccc2)C12CN(C(=O)c1cnccn1)C2 | 0.797%
40 | CCCNC(=O)Nc1ccc2c(c1)OC[C@H](C)N(CCC(F)(F)F)C[C@H](C)[C@@H](OC)CN(C)C2=O | 1.36%
41 | CC(=O)N(C1=C(Cl)C(=O)c2ccccc2C1=O)c1ccc(C(=O)O)cc1 | 84.4% (active)
42 | CC(=O)N(C)C[C@H]1[C@H](c2ccc(C3=CCCCC3)cc2)[C@H](CO)N1CC1CC1 | 2.34%
43 | CS(=O)(=O)Nc1ccc2c(c1)[C@H]1C[C@H](CC(=O)NC3CCCC3)O[C@@H](CO)[C@H]1O2 | -1.31%
44 | CCN(CC)CCn1cnc2c1c(=O)[nH]c(=O)n2Cc1ccccc1 | -0.129%
45 | CO[C@@H]1CN(C)C(=O)c2cc(NC(=O)NC3CCCC3)ccc2OC[C@H](C)NC[C@H]1C | 1.04%
46 | Cc1noc(C)c1C(=O)N(C)C[C@H]1OCc2ccccc2-c2c(n(C)c3ccccc23)C(=O)N([C@@H](C)CO)C[C@H]1C | -0.288%

Row | SMILES | inhibition
47 | C[C@H]1CN([C@@H](C)CO)C(=O)Cc2cc(NC(=O)c3ccncc3)ccc2O[C@@H]1CN(C)C(=O)Nc1ccccc1 | 1.04%
48 | CC(C)C#Cc1cnc2c(c1)C(=O)N([C@H](C)CO)C[C@H](C)[C@@H](CN(C)C(=O)Nc1cc(F)ccc1F)O2 | 1.03%
49 | COc1ccc(NC(=O)N(C)C[C@@H]2OCCCC[C@H](C)Oc3ccc(NS(=O)(=O)c4cccs4)cc3C(=O)N([C@@H](C)CO)C[C@@H]2C)cc1 | -4.78%
50 | O=C(Nc1cc(F)ccc1F)N1C[C@H]2[C@@H](c3ccccc31)[C@@H](CO)N2CC1CCCC1 | -1.13%
51 | C[C@@H]1CCCCO[C@@H](CN(C)Cc2ccc3c(c2)OCO3)[C@@H](C)CN([C@@H](C)CO)C(=O)c2cc(NC(=O)C3CCCCC3)ccc2O1 | -1.88%
52 | C[C@H]1CCCCO[C@H](CN(C)C(=O)NC2CCCCC2)[C@@H](C)CN([C@@H](C)CO)C(=O)c2cc(NC(=O)Nc3ccc4c(c3)OCO4)ccc2O1 | -0.479%
53 | C[C@@H]1CN([C@H](C)CO)C(=O)c2cc(NS(=O)(=O)c3cn(C)cn3)ccc2O[C@@H](C)CCCCO[C@H]1CN(C)C | 11.1%
54 | COc1ccc(C(=O)Nc2ccc3c(c2)C(=O)N(C)C[C@@H](OC)[C@H](C)CN(C(C)=O)[C@@H](C)CO3)cc1 | 2.42%
55 | CCC(=O)N1[C@H](C(=O)NC2CCC2)[C@@H](CO)[C@@H]2Cn3c(cccc3=O)[C@@H]21 | -1.13%
56 | COc1ccc(NC(=O)Nc2ccc3c(c2)C(=O)N([C@@H](C)CO)C[C@@H](C)[C@H](CN(C)S(=O)(=O)c2cccs2)O3)cc1 | 2.02%
57 | CCC(=O)N[C@H]1CC[C@@H](CC(=O)NCC2CC2)O[C@@H]1CO | -1.77%
58 | C/C(Cc1ccccc1)=N\NC(=O)CNC(=O)c1cccc(Br)c1 | 7.75%
59 | C/C=C/c1ccc2c(c1)O[C@H](CN(C)Cc1cccc(F)c1)[C@H](C)CN([C@H](C)CO)S2(=O)=O | 3.38%
60 | O=C(NCC[C@@H]1CC[C@@H](NS(=O)(=O)c2ccc(Cl)cc2)[C@@H](CO)O1)c1ccccc1F | -2.75%
61 | O=C(OCC(=O)N1CCN(C(=O)c2ccco2)CC1)c1ccc(Cl)c(Cl)c1 | 0.999%
62 | COc1ccc(-c2ccc([C@@H]3[C@H](CN(C)S(C)(=O)=O)N[C@@H]3CO)cc2)cc1 | -0.559%
63 | O=C(Nc1cccc(Cl)c1)N[C@@H]1CC[C@@H](CCNC(=O)C2CCOCC2)O[C@@H]1CO | -1.57%
64 | COc1ccc(C(=O)NCc2nnc(SCCOc3ccccc3)n2C)cc1 | 31.3% (active)
65 | CNC(=O)C[C@@H]1CC[C@@H]2[C@H](COC[C@@H](O)CN2S(=O)(=O)c2ccccc2Cl)O1 | 0.052%
66 | CO[C@@H]1CN(C)C(=O)c2cc(NC(=O)C3CCOCC3)ccc2OC[C@@H](C)NC[C@@H]1C | 1.93%
67 | C/C=C/c1ccc2c(c1)[C@H]1[C@H](CCN1S(=O)(=O)c1cn(C)cn1)[C@H](CO)N2 | -3.06%
